# Measured values from PubChem BioAssay AID651813 (National Center for Advancing Translational Sciences (NCATS), 2012).
# Screen size: about 2,100 compounds; about 1,100 (52%) were called active. About 27% were inconclusive and are not listed. The set was probably picked from earlier hits. The list shows a part of the results. A number with no mark means an inactive call. Calls come from the whole dose curve; as a rule, active = well fitted inhibition curve with a large enough effect; inconclusive = small, poorly fitted or top-dose-only effect; inactive = no such curve, though single readings can be large or run the other way.
# Target: DNA dC->dU-editing enzyme APOBEC-3G (Homo sapiens) (UniProt Q9HC16)
# Sequence (Q9HC16 whole entry, looked up): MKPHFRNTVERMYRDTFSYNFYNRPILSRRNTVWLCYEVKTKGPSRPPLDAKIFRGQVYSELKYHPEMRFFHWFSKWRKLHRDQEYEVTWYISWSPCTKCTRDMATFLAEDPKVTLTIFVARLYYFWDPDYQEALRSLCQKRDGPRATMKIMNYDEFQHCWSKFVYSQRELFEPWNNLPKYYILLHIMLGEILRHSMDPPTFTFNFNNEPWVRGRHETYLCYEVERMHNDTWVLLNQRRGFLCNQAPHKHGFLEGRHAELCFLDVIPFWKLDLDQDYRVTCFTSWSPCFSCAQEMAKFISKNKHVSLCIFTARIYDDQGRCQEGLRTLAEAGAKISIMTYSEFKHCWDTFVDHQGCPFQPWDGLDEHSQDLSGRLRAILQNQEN
# Assay: qHTS for inhibitors of Vif-A3G interactions: Cherry picks counterscreen;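 note: hits raise yellow fluorescence by blocking Vif-driven A3G-eYFP degradation; nearly all actives have a fitted effect of over 70% in size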;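 for max response: max response given as percent of control signal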
# Settings: HeLa A3G-eYFP + Vif (tagged APOBEC3G with the HIV-1 protein that degrades it), eYFP fluorescence, 24 h
# Outline: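 HeLa cells stably expressing A3G-eYFP and Vif were treated for 24 h at 37 deg C with compounds at several concentrations; yellow fluorescence (Ex 488 nm, Em 500-530 nm) read by Acumen Explorer, MG132 as positive control.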
# Potency is the fitted concentration of half-maximal effect.
SMILES,Potency,max response [%]
Cc1nc2cc(NC(=O)CSc3nc4c(C)cccc4cc3C#N)ccc2s1,20.6 µM (active),–
COCCNC(=S)N/N=C(\C)c1ccccc1O,–,6.88
CCN1/C(=C/c2cccc[n+]2C)Sc2ccc(OC)cc21,20.6 µM (active),–
CCOC(=O)c1[nH]c(C)c(C(=O)Nc2ccccc2C)c1C,6.27 µM (active),–
CC(CC(=O)Nc1ccc2c(c1)c(=O)n(C)n2-c1ccccc1F)c1ccccc1 (centres undefined),15.8 µM (active),–
CCS(=O)(=O)C1=NN2C(=N)/C(=C\c3ccc(SCc4ccco4)o3)C(=O)N=C2S1,–,2.81
Cc1csc(NC(=O)CCC(=O)N(CC(=O)NC2CCCC2)Cc2ccccc2)n1,–,-14.8
Cc1ccc(NC(=O)CSc2ccccc2NC(=O)c2cccc(Cl)c2)cc1Cl,–,5.07
CCCCCCc1cc2cc(-c3nnc(-c4ccccc4O)o3)c(=O)oc2cc1O,–,54.5
COc1ccccc1N1CCN(C(=O)c2cc(=O)c3cc(C)cc(C)c3o2)CC1,0.158 µM (active),–
O=C(NC(=S)N1CCc2ccccc21)c1ccco1,–,4.59
CC(C)(C)NCC(=Cc1ccccc1)C(=O)c1ccccc1,–,-3.58
COc1ccc2cc(C(=O)C3CCCN(Cc4ccccn4)C3)ccc2c1 (centres undefined),–,-1.88
CC(C)NC(=S)N/N=C1\CCCCc2ccccc21,–,-0.219
Cc1ccc(/C=N/NC(=O)c2cc(-c3ccccc3)nc3ccccc23)o1,19.8 µM (active),–
O=[N+]([O-])c1ccc(N/N=C/c2c[nH]c3ccccc23)cc1,16.4 µM (active),–
CCN(CC)c1ccc2cc(-c3nc4ccccc4n3C)c(=O)oc2c1,1.3 µM (active),–
CN(Cc1cnn(Cc2ccccc2)c1)C(=O)c1cccc(S(=O)(=O)N2CCOCC2)c1,11.2 µM (active),–
Cc1ccc(C)c(C2NC(=O)c3ccccc3N2)c1 (centres undefined),7.9 µM (active),–
Cc1cc(C)c2cc3c(N)c(C(=O)Nc4c(C)[nH]c(=O)[nH]c4=O)sc3nc2c1,11.6 µM (active),–

SMILES,Potency,max response [%]
O=C(OCCC12CC3CC(CC(C3)C1)C2)c1ccc(NCc2cc(O)ccc2O)cc1,–,25.7
C=CCN1C(=O)c2cccc3c(N4CCCCC4)ccc(c23)C1=O,18.4 µM (active),–
O=C(NCc1ccccc1)C1Cc2c(-c3cccc(F)c3)ccnc2O1 (centres undefined),1.4 µM (active),–
CCOc1ccccc1NC(=O)Cn1nnc(C(=O)NCc2cccs2)c1N,0.651 µM (active),–
O=C(NCC1CCCO1)c1nn2c(C(F)(F)F)cc(-c3cc(Br)cs3)nc2c1Br (centres undefined),16.4 µM (active),–
CCc1cc(/C=C/c2ccnc3ccccc23)ccc1N(C)C,20.6 µM (active),–
COc1cc(/C=C/c2ccnc3ccccc23)ccc1N(C)C,18.4 µM (active),–
COc1ccc(S(=O)(=O)N2N=C(C)Oc3ccccc3C2=O)cc1,7.9 µM (active),–
CN(C)c1ccc(/C=C/c2ccnc3ccc(N)cc23)cc1,18.4 µM (active),–
CCCSc1nnc(N2C(=O)C(O)=C(C(=O)c3ccco3)C2c2ccccc2F)s1 (centres undefined),–,-7.3
CCN(CC)C(=O)c1ccc(/C=C/c2c[nH]c3ccccc23)[n+](C)c1,20.6 µM (active),–
COc1ccc2c(Cl)c(C(=O)N/N=C3\CCCC(=O)C3)sc2c1,12.5 µM (active),–
COc1ccc(OC)c(NS(=O)(=O)c2ccc(Cl)s2)c1,12.5 µM (active),–
CC(C)n1cc(/C=C/c2cc[n+](C)cc2)c2ccccc21,3.53 µM (active),–
C/C(=N\NC(=O)c1cc(C)nc2ccccc12)c1ccncc1,–,-20.6
Cc1ccc2nc(/C(C#N)=C/c3ccc(-c4ccccc4C(=O)O)o3)[nH]c2c1,–,43.5
COc1cc(-c2noc(C)c2C#Cc2ccc(N)cc2)cc(OC)c1OC,0.444 µM (active),–
Cc1ccc2nc(/C(C#N)=C\c3ccc(OC(=O)c4cccs4)cc3)[nH]c2c1,11.2 µM (active),–
CCC(=C/c1sc2ccc3ccccc3c2[n+]1C)/C=C1\Sc2ccc3ccccc3c2N1C,–,-21.8
COc1cc(/C=C2\SC(N)=NC2=O)cc(Br)c1O,17.7 µM (active),–

SMILES,Potency,max response [%]
COc1cc(/C=C2/SC(=S)N(CC3CCCO3)C2=O)ccc1O (centres undefined),16.4 µM (active),–
Cc1cccc2cc3c(N)c(C(=O)N4CCc5ccccc54)sc3nc12,7.31 µM (active),–
O=C(Cc1ccccc1)NCc1ccc(-n2cccc2)cc1,1.4 µM (active),–
O=C(C[n+]1cccc2cc(Cl)ccc21)c1ccc(I)cc1,18.4 µM (active),–
COc1ccc(NC(=O)COC(=O)c2cc(OC)c(OC)cc2NC(=O)c2ccco2)cc1OC,–,9.25
CCN(CC)S(=O)(=O)c1cc([N+](=O)[O-])ccc1N=Nc1c(O)[nH]c2ccccc12,23.1 µM (active),–
CSc1nsc(/C=C/Nc2ccc(C)cc2)c1C#N,15.8 µM (active),–
Cc1ccc2[nH]cc(/C=C/c3cc[n+](C)cc3)c2c1,1.4 µM (active),–
Cc1cc2nc(SCCOC(=O)Nc3cccc(Cl)c3)nc(C)c2cc1C,–,0.137
ClCC1NCC(c2ccccc2Cl)c2c1[nH]c1ccccc21 (centres undefined),–,-28
C/C(=N\Nc1nccnc1Cl)c1ccc(Cl)c(Cl)c1,–,-0.872
CN(C)c1ccc(C2C=C(c3ccccc3)Nc3nnnn32)cc1 (centres undefined),23.1 µM (active),–
Cc1ccc(C)c(NC(=O)Cn2cc(S(=O)(=O)Cc3cccc(Cl)c3)c3ccccc32)c1,18.4 µM (active),–
c1ccc2c(c1)Cc1cc3ccccc3nc1-2,1.64 µM (active),–
Oc1ccc(-c2nc(-c3ccc(O)c(O)c3)cs2)cc1,0.994 µM (active),–
CCN1CCN(c2c(/C=C3\SC(=S)N(Cc4ccco4)C3=O)c(C)c(C#N)c(=O)n2C)CC1,20.6 µM (active),–
N#CC(C#N)=C1C=C2C=C(N3CCOCC3)CCC2CC1 (centres undefined),–,51.3
CCOC(=O)c1c(-c2ccc(OC)cc2)csc1/N=C/C1C(=O)CCCC1=O,–,-18.7
COc1ccc(C2=CC(c3ccc(N(C)C)cc3)n3nnnc3N2)cc1 (centres undefined),23.1 µM (active),–
